Experimental data reported in PubChem BioAssay (Tox21).
Results filed as inconclusive are left out. The source made the active and inactive calls. Unless noted, the call rests on the fitted dose curve.

Experiments:
[1] = Nuclear factor erythroid 2-related factor 2/antioxidant responsive element (Nrf2/ARE) small molecule agonists: qHTS cell viability counter screen in human keratinocytes (AID 1919968; active means well fitted curve in the direction sought with a large enough effect in the repeat runs; an effect the other way counts as inactive or inconclusive; further: nearly all actives have a fitted effect of over 55% in size)
How it was run: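 HaCaT ARE reporter line, 1,500 cells/well; 5 h settle, 37 C/5% CO2; cpd in DMSO pinned; 23 h exposure; CellTiter-Fluor, 1 h; fluorescence.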

[2] = Nuclear factor erythroid 2-related factor 2/antioxidant responsive element (Nrf2/ARE) small molecule agonists: luciferase reporter gene qHTS assay in human keratinocytes (AID 1919969); further: nearly all actives have a fitted effect of over 35% in size
[3] = target: Gonadotropin-releasing hormone receptor (Homo sapiens) (UniProt P30968); assay: Human gonadotropin-releasing hormone receptor (GnRHR) small molecule agonists, calcium flux assay in GnRHR-HEK293 cells (AID 1920063); further: nearly all actives have a fitted effect of over 35% in size
How it was run: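 GnRHR-HEK293, 1500 cells/well, 18 h 37 C/5% CO2; Ca dye 1 h 37 C; cpd pinned (DMSO), agonist mode; kinetic FL 480/540, 3 min, 1 s reads; 15 conc, n=3.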

[4] = target: KiSS-1 receptor (Homo sapiens) (UniProt Q969F8); assay: Human kisspeptin (KISS1R) small molecule agonists, calcium flux assay in KISS1R-HEK293 cells (AID 1920064; active means well fitted curve in the direction sought with a large enough effect in the repeat runs; an effect the other way counts as inactive or inconclusive)
How it was run: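 Stable human KISS1R HEK293 line; 18 h plating, 37 C/5% CO2; calcium dye 1 h 37 C; compound pin transfer; kinetic fluorescence Ex/Em 480/540, 3 min.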

[5] = G protein-coupled receptor (GPCR) small molecule agonists, calcium flux assay: HEK293 wild type cell line counter screen (AID 1920065)
How it was run: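 Kinetic fluorescence at Ex/Em 480/540, recorded every second over 3 min, served as the read-out after compound addition. Each compound was tested at 15 concentrations in triplicate on cells pre-loaded with calcium dye for 1 h.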

[6] = p53 small molecule agonists, cell-based qHTS assay with human liver microsomes (AID 1963577);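 further: p53 response element beta-lactamase reporter cells with liver microsomes plus NADPH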
How it was run: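 16 h, 37 C exposure of p53RE-bla cells to compounds with human liver microsomes and NADPH (0.5 mg/mL final each); detection via LiveBLAzer mixture, 2 h dark at room temperature.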

[7] = p53 small molecule agonists, cell-based qHTS assay with rat liver microsomes (AID 1963578)
How it was run: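 With rat liver microsomes and NADPH present (0.5 mg/mL final each), p53RE-bla cells are treated with compound for 16 h at 37 C. LiveBLAzer detection mixture is then applied for 2 h at room temperature in the dark.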

[8] = p53 small molecule agonists, cell-based qHTS assay with human liver microsomes: qHTS cell viability counter screen (AID 1963579); further: nearly all actives have a fitted effect of over 45% in size
How it was run: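 In this multiplexed counter screen, the reporter plates were subsequently treated with CellTiter-Glo so that cell viability, reflected by luminescence, could be recorded for p53RE-bla cells dosed 16 h with compounds under microsomal activation (HLM and NADPH).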

[9] = p53 small molecule agonists, cell-based qHTS assay with rat liver microsomes: qHTS cell viability counter screen (AID 1963580); further: nearly all actives have a fitted effect of over 45% in size
How it was run: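 Intracellular ATP, by CellTiter-Glo luminescence, defines viability. HCT-116 p53RE-bla cells, 4,000 per well, were compound-treated in the presence of rat liver microsomes and NADPH for 16 h at 37 C.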

[10] = p53 small molecule agonists, cell-based qHTS assay: qHTS cell viability counter screen (AID 1963581); further: nearly all actives have a fitted effect of over 45% in size
How it was run: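 HCT-116 p53RE-bla cells, 4,000/well, plated 5 h before compound pin transfer; 16 h at 37 C; bla substrate 2 h RT; then CellTiter-Glo, 30 min RT, luminescence.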

[11] = p53 small molecule agonists, cell-based qHTS assay (AID 1963582; active means well fitted activation curve with a large enough effect in the signal ratio in the repeat runs, not every such curve was filed as active; the % refers to the signal ratio)
How it was run: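 Reporter line: p53RE-bla. Pre-incubation 5 h, 37 C, 5% CO2; compound (DMSO, pin tool) 16 h, 37 C; B/G FRET substrate 2 h RT; fluorescence intensity read.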

[12] = target: 5-hydroxytryptamine receptor 2A (Homo sapiens) (UniProt P28223); assay: 5-hydroxytryptamine receptor 2A (HTR2A) small molecule antagonists, cell-based qHTS assay (AID 1963586); further: nearly all actives have a fitted effect of over 45% in size
How it was run: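 Antagonist-mode intracellular calcium assay: DOI (4 nM) added after 5 min compound pre-incubation at room temperature to dye-loaded HTR2A-CHO cells. Fluorescence followed for 3 min, sampled every second.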

[13] = target: 5-hydroxytryptamine receptor 2A (Homo sapiens) (UniProt P28223); assay: 5-hydroxytryptamine receptor 2A (HTR2A) small molecule agonists, cell-based qHTS assay (AID 1963587); further: nearly all actives have a fitted effect of over 30% in size
How it was run: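 Kinetic calcium-flux fluorescence (2 min, 1 sec intervals) after compound addition in agonist mode. HTR2A-CHO cells were cultured 18 h, then dye-loaded 1 h at 37 C.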

[14] = target: Muscarinic acetylcholine receptor M1 (Homo sapiens) (UniProt P11229); assay: Cholinergic receptor muscarinic 1 (CHRM1) small molecule antagonists, cell-based qHTS assay (AID 1963588); further: nearly all actives have a fitted effect of over 40% in size
How it was run: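 CHRM1-CHO calcium-flux assay, antagonist mode. Cells were seeded 18 h, dye-loaded 1 h at 37 C and given compound for 5 min at RT, then acetylcholine was added at 50nM. FDSS fluorescence was read 3 min; 15 concentrations, three runs.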

[15] = target: Muscarinic acetylcholine receptor M1 (Homo sapiens) (UniProt P11229); assay: Cholinergic receptor muscarinic 1 (CHRM1) small molecule agonists, cell-based qHTS assay (AID 1963589); further: nearly all actives have a fitted effect of over 35% in size
How it was run: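 Human M1 in stable CHO line; 18 h plating, 1 h dye load 37 C; cpd added (agonist mode); Ca2+ fluorescence kinetic read, 1 s intervals; 15 conc, 3 runs.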

[16] = cAMP Responsive Elements (CRE) small molecule agonists, cell-based qHTS assay (AID 1963590)
How it was run: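 HEK 293T CRE-bla, 2,000 cells/well, 18 h preincubation 37 C/5% CO2; cpds (DMSO) pinned, 3 h; LiveBLAzer B/G FRET substrate, 2 h RT.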

[17] = cAMP Responsive Elements (CRE) small molecule antagonists, cell-based qHTS assay (AID 1963591; active means well fitted inhibition curve with a large enough effect in the signal ratio in the repeat runs, not every such curve was filed as active; the % refers to the signal ratio)
How it was run: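 Beta-lactamase reporter read by FRET substrate (LiveBLAzer B/G) after 2 h at room temperature. CRE-bla HEK293T cells had received compound plus 0.25 uM (final) NKH477 for 3 h at 37 °C.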

[18] = target: Beta-2 adrenergic receptor (Homo sapiens) (UniProt P07550); assay: Adrenergic beta2 receptor (ADRB2) small molecule antagonists, cell-based qHTS assay (AID 1963592); further: series mostly up to about 92 µM; nearly all actives have a fitted effect of over 50% in size
How it was run: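 Cells (CHO, stable ADRB2 overexpression) incubated 18-20hr at 37C; compounds added from DMSO; agonist mix (1nM isoproterenol, 100uM IBMX, 25uM Ro-20-1724) added; 0.5hr RT; d2-cAMP and anti-cAMP-cryptate added; 1hr RT; 665/615 nm read.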

[19] = target: Beta-2 adrenergic receptor (Homo sapiens) (UniProt P07550); assay: Adrenergic beta2 receptor (ADRB2) small molecule agonists, cell-based qHTS assay (AID 1963593);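 further: CHO cells stably overexpressing human ADRB2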
How it was run: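 CHO cells stably over-expressing ADRB2 were plated overnight at 37C, then dosed with compounds plus a stimulation mix containing 100uM IBMX and 25uM Ro-20-1724 for 0.5hr at room temperature. cAMP was measured by HTRF competition, 1hr.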

[20] = target: D(2) dopamine receptor (Homo sapiens) (UniProt P14416); assay: Dopamine D2 receptor (DRD2) small molecule agonists, cell-based qHTS assay (AID 1963594); further: nearly all actives have a fitted effect of over 35% in size
How it was run: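 cAMP accumulation in DRD2-HEK293 cells measured by HTRF after 1 h detection; compounds added 10 min before NKH477 (200nM […]) forskolin-analogue stimulation, 30 min at room temperature, with Ro20-1724 present at 0.1 mM final.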
On the % scale 0 is the no-effect control and ±100 the full control effect.

Gonadotropin-releasing hormone receptor (Homo sapiens), sequence (P30968 whole entry, looked up): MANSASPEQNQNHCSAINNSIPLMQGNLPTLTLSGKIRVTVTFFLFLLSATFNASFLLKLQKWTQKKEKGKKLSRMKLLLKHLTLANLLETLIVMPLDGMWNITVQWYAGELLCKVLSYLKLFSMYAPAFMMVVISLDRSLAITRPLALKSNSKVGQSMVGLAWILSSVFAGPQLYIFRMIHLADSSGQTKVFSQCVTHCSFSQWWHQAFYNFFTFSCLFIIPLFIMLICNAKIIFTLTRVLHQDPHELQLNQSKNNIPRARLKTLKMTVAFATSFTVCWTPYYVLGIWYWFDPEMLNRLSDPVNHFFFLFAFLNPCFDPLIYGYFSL
D(2) dopamine receptor (Homo sapiens), sequence (P14416 whole entry, looked up): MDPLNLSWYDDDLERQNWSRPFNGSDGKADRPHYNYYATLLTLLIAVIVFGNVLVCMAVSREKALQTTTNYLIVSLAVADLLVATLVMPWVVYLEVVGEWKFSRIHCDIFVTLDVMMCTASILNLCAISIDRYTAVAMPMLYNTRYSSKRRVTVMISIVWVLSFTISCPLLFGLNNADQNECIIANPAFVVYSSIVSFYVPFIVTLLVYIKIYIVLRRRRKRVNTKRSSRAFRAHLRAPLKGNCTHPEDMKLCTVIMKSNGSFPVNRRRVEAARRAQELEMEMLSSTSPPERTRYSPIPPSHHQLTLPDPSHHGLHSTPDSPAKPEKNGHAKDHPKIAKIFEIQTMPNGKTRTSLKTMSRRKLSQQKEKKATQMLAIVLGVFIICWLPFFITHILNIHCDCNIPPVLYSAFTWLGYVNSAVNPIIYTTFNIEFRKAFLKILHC
5-hydroxytryptamine receptor 2A (Homo sapiens), sequence (P28223 whole entry, looked up): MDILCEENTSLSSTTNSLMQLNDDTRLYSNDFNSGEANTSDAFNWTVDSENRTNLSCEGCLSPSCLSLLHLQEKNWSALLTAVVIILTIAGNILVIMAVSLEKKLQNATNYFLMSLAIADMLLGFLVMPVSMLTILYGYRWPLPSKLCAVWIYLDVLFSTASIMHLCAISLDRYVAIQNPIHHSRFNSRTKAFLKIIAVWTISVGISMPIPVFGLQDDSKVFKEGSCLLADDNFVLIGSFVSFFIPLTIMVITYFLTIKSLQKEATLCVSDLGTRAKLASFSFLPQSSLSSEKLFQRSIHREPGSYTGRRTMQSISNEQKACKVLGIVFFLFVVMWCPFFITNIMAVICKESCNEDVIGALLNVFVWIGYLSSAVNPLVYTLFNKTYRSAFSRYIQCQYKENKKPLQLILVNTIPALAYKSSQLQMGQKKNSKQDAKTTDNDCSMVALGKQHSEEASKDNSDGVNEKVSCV
Muscarinic acetylcholine receptor M1 (Homo sapiens), sequence (P11229 whole entry, looked up): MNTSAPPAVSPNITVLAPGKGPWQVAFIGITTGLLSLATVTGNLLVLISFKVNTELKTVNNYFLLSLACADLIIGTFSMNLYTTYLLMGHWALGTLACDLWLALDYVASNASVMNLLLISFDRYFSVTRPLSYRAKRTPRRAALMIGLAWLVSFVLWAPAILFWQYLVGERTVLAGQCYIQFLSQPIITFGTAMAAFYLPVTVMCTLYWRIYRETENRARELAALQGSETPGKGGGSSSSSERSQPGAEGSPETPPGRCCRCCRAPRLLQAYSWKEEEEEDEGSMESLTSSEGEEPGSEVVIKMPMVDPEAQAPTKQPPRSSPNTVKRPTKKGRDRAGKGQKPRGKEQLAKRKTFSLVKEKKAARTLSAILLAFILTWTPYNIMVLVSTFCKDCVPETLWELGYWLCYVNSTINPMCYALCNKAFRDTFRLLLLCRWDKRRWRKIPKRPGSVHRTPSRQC
Beta-2 adrenergic receptor (Homo sapiens), sequence (P07550 whole entry, looked up): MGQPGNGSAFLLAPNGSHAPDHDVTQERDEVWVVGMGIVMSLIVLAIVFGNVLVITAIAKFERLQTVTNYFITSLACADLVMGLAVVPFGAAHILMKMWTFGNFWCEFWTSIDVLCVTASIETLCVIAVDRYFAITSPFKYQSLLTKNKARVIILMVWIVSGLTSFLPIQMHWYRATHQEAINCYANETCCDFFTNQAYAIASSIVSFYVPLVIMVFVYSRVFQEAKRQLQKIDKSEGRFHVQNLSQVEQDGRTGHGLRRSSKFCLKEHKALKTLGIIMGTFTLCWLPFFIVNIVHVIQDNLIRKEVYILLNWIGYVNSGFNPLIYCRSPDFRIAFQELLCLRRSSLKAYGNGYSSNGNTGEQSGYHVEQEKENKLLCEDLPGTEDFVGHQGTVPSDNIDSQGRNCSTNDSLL
KiSS-1 receptor (Homo sapiens), sequence (Q969F8 whole entry, looked up): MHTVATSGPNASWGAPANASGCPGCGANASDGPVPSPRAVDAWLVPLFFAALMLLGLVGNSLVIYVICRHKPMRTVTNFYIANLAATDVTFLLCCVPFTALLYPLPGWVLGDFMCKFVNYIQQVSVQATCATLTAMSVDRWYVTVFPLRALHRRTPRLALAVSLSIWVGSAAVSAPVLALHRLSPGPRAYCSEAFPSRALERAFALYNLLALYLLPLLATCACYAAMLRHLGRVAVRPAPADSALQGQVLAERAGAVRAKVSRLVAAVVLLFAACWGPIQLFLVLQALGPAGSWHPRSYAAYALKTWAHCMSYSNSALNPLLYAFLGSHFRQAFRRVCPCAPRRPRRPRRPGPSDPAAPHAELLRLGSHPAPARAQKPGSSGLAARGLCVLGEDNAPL

Cc1cccc(C)c1NC(=O)CN1CCCCCC1
inactive: Potency [1] | Potency [2] | Potency [3] | Potency [4] | Potency [5] | Potency [6] | Potency [7] | Potency [8] | Potency [9] | Potency [10] | Potency [11] | Potency [12] | Potency [13] | Potency [14] | Potency [15] | Potency [16] | Potency [17] | Potency [18] | Potency [19] | Potency [20]

COc1cc(C(=S)N2CCOCC2)ccc1O
inactive: Potency [1] | Potency [2] | Potency [3] | Potency [4] | Potency [5] | Potency [6] | Potency [7] | Potency [8] | Potency [9] | Potency [10] | Potency [11] | Potency [12] | Potency [13] | Potency [14] | Potency [15] | Potency [16] | Potency [17] | Potency [18] | Potency [19] | Potency [20]

COc1ccc2cc1Oc1cc3c(cc1OC)CC[N+](C)(C)[C@H]3Cc1ccc(cc1)Oc1c(OC)c(OC)cc3c1[C@@H](C2)[N+](C)(C)CC3
inactive: Potency [1] | Potency [2] | Potency [3] | Potency [4] | Potency [5] | Potency [6] | Potency [7] | Potency [8] | Potency [9] | Potency [10] | Potency [11] | Potency [12] | Potency [13] | Potency [14] | Potency [15] | Potency [16] | Potency [17] | Potency [18] | Potency [19] | Potency [20]

CCN(CC#N)c1cccc(C)c1
inactive: Potency [1] | Potency [2] | Potency [3] | Potency [4] | Potency [5] | Potency [6] | Potency [7] | Potency [8] | Potency [9] | Potency [10] | Potency [11] | Potency [12] | Potency [13] | Potency [14] | Potency [15] | Potency [16] | Potency [17] | Potency [18] | Potency [19] | Potency [20]

O=C(O)C(=O)Nc1cccc(-c2nn[nH]n2)c1
inactive: Potency [1] | Potency [2] | Potency [3] | Potency [4] | Potency [5] | Potency [6] | Potency [7] | Potency [8] | Potency [9] | Potency [10] | Potency [11] | Potency [12] | Potency [13] | Potency [14] | Potency [15] | Potency [16] | Potency [17] | Potency [18] | Potency [19] | Potency [20]

C[C@@H]1NC(=O)[C@@H](N)CNC(=O)[C@H](C2CCNC(N)=N2)NC(=O)/C(=C/NC(N)=O)NC(=O)[C@H](CNC(=O)C[C@@H](N)CCCN)NC1=O (stereo not given in full)
inactive: activity change, negative = cytotoxicity [1] -0.202% [at 0.349 µM] | activity, positive = activation [2] -0.551% [at 0.349 µM] | activity change [3] -0.0026% [at 0.217 µM, stronger effect = higher value] | activation [4] 4.86% [at 0.29 µM] | activation [5] -0.973% [at 0.217 µM] | activation [6] -0.0566% [at 0.249 µM] | activation [7] 0.811% [at 0.249 µM] | activity change, negative = cytotoxicity [8] 0.952% [at 0.249 µM] | activity change, negative = cytotoxicity [9] -3.72% [at 0.249 µM] | activity change, negative = cytotoxicity [10] -17.8% [at 0.249 µM] | activation [11] 5.76% [at 0.249 µM] | activity, negative = inhibition [12] 39.2% [at 0.233 µM] | activation [13] -0.558% [at 0.292 µM] | activity, negative = inhibition [14] -3.02% [at 0.232 µM] | activation [15] -0.0449% [at 0.29 µM] | activation [16] -0.384% [at 0.349 µM] | activity change, negative = inhibition [17] 0.0328% [at 0.349 µM] | activity change, negative = inhibition [18] 6.03% [at 0.349 µM] | activation [19] -2.39% [at 0.349 µM] | activation [20] -0.993% [at 0.349 µM]

CNc1ccccc1
inactive: Potency [1] | Potency [2] | Potency [3] | Potency [4] | Potency [5] | Potency [6] | Potency [7] | Potency [8] | Potency [9] | Potency [10] | Potency [11] | Potency [12] | Potency [13] | Potency [14] | Potency [15] | Potency [16] | Potency [17] | Potency [18] | Potency [19] | Potency [20]
